According to the supplement of paper PMC3334620:
The full ranking holds about 33,000 sequences; the median of “E-score (-0.5 to 0.5)” is about -0.054, and the highest 2% start at about 0.35. The list comes from a sample in which the highest values are over-represented; it also holds similar and randomly drawn sequences.

target: T1, Stb5 (UniProt P38699); test: PBM E-score (8-mer binding enrichment) (E-score (-0.5 to 0.5)); higher = stronger / more preferred TF binding; conditions: protein concentration: 200 nM; construct: GST-full length
T1 sequence: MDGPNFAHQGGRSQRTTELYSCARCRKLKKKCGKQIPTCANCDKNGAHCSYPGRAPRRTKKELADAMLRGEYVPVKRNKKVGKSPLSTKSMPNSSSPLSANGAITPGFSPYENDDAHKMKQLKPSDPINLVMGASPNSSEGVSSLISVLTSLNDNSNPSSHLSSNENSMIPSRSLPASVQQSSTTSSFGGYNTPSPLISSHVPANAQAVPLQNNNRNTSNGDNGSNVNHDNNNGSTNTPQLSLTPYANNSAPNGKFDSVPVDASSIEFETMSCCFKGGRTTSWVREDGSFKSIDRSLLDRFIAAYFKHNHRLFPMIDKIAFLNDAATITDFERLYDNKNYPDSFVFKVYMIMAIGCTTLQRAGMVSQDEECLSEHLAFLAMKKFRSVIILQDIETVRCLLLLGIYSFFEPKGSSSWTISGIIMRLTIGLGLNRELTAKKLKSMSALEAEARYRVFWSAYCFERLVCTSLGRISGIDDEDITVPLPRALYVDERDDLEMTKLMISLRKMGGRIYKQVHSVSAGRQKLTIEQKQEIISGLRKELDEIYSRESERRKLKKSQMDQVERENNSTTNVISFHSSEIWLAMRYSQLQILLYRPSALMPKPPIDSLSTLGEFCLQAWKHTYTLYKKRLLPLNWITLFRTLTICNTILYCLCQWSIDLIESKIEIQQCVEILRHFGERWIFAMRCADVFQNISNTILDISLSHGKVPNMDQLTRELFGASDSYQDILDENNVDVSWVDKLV
Protocol: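 Universal 'all 10-mer' protein binding microarrays (Agilent AMADID 015681) probed with GST-tagged S. cerevisiae TFs (full-length or DBD) made by in vitro transcription/translation (PURExpress), about 100-200 nM. Bound TF was detected with fluorescent anti-GST. Each ungapped 8-mer (which stands for itself and its reverse complement) is scored by the PBM enrichment score (E-score), a modified Wilcoxon-Mann-Whitney statistic from -0.5 to +0.5, computed with the Universal PBM Analysis Suite. Scale: above 0.35 generally sequence-specific binding.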

Compared with CCCTCACC, AGTAAAGA is higher in “PBM E-score” value: -0.225 for the first, 0.143 for the second.

First: GCACCCGA
Second: TCCGTGAA
The “PBM E-score” value of the first is lower: 0.0572 for the first, 0.171 for the second.

Compared with ATGAAACG, GTTTGGGA is lower in “PBM E-score” value: 0.067 for the first, -0.2 for the second.

Going from CCGCGTTC to GAGAGTGA, the “PBM E-score” value falls from 0.193 to -0.349.

Compared with ATATCCGA, ATATCACC is higher in “PBM E-score” value: 0.37 for the first, 0.436 for the second.

Compared with ATATCCGG, ACATCCGC is higher in “PBM E-score” value: 0.294 for the first, 0.339 for the second.

Compared with CTATCCGA, ATATCACA is lower in “PBM E-score” value: 0.0404 for the first, -0.0666 for the second.

Going from CTATCCGC to ATATCCGC, the “PBM E-score” value rises from 0.0573 to 0.402.

Compared with ATATCTCC, CTATCTCC is lower in “PBM E-score” value: 0.397 for the first, 0.235 for the second.

ATCTCTCC and CTATCACC are the same in “PBM E-score” value: 0.216 for the first, 0.216 for the second.

First: ATGGGTGA
Second: GACTTCCA
The “PBM E-score” value of the first is higher: -0.12 for the first, -0.177 for the second.

Going from AGAAAACA to AGGTCGCA, the “PBM E-score” value rises from -0.128 to 0.0143.

First: CTGCTAAA
Second: ACTCCATG
The “PBM E-score” value of the first is higher: 0.00756 for the first, -0.0336 for the second.

First: CTCAGAAC
Second: AATTGGCG
The “PBM E-score” value of the first is lower: -0.191 for the first, 0.063 for the second.

Going from GCCCCCAC to ATATTCCC, the “PBM E-score” value rises from 0.0261 to 0.372.

Compared with ATATACCC, CTATGTCC is lower in “PBM E-score” value: 0.371 for the first, 0.232 for the second.

Compared with ATATGTCC, ATATTCCG is lower in “PBM E-score” value: 0.406 for the first, 0.171 for the second.

First: ATATACCG
Second: CTATACCC
The “PBM E-score” value of the first is higher: 0.34 for the first, 0.229 for the second.

First: CTATTCCC
Second: CTATCCCC
The “PBM E-score” value of the first is lower: 0.136 for the first, 0.276 for the second.

Going from ATATCCCC to ATATGTCG, the “PBM E-score” value falls from 0.395 to 0.083.

First: ATATCCCG
Second: AGTCTGGA
The “PBM E-score” value of the first is higher: 0.275 for the first, 0.00288 for the second.

Going from TCGATCGA to GAGCTCAA, the “PBM E-score” value rises from -0.148 to 0.0147.

Going from ACTGGCCG to TCGCTCCA, the “PBM E-score” value falls from -0.0443 to -0.126.

Compared with AAATTCAG, CAGCTGAG is lower in “PBM E-score” value: -0.221 for the first, -0.231 for the second.

First: CCATGCAA
Second: ACGTGGGA
The “PBM E-score” value of the first is higher: -0.00387 for the first, -0.265 for the second.

First: AGAAAAGG
Second: ATCAAACA
The “PBM E-score” value of the first is higher: -0.103 for the first, -0.234 for the second.

Compared with GTATCGGA, ATATCGGA is lower in “PBM E-score” value: 0.263 for the first, 0.166 for the second.

First: ATATATCC
Second: CTATATCC
The “PBM E-score” value of the first is higher: 0.398 for the first, 0.187 for the second.

Compared with CTATCGGA, ATATATCA is lower in “PBM E-score” value: 0.402 for the first, 0.0402 for the second.

First: ACCTTTAG
Second: TAAGCCCA
The “PBM E-score” value of the first is higher: 0.0714 for the first, 0.0396 for the second.

First: AACGCGAC
Second: AATAGAAT
The “PBM E-score” value of the first is higher: -0.173 for the first, -0.187 for the second.

First: GATAGGTA
Second: ATCGGCAC
The “PBM E-score” value of the first is lower: -0.0734 for the first, 0.339 for the second.

First: ACCGGCAG
Second: CGCGGCAC
The “PBM E-score” value of the first is lower: 0.277 for the first, 0.288 for the second.

Going from GTCGGCAA to ACCGGCAC, the “PBM E-score” value rises from 0.276 to 0.373.

First: CTCGGCAC
Second: AGCGGCAC
The “PBM E-score” value of the first is lower: 0.187 for the first, 0.355 for the second.

Going from GTCGGCAC to GGCGGCAC, the “PBM E-score” value falls from 0.374 to 0.343.

First: ATCGGCAT
Second: ACCGGCAA
The “PBM E-score” value of the first is higher: 0.363 for the first, 0.241 for the second.

First: ATCGGCAG
Second: ATTGGAGC
The “PBM E-score” value of the first is higher: 0.219 for the first, -0.193 for the second.

First: TATCCTAA
Second: CATGTGGG
The “PBM E-score” value of the first is higher: -0.109 for the first, -0.114 for the second.

Compared with CCATGGGC, AAATTGAC is higher in “PBM E-score” value: -0.0701 for the first, 0.0873 for the second.

Compared with AGCGGCAA, AGCGGCAT is higher in “PBM E-score” value: 0.2 for the first, 0.401 for the second.

First: AGCGGCAG
Second: AGCGGCCA
The “PBM E-score” value of the first is higher: 0.276 for the first, 0.177 for the second.

Compared with AGCGGCCT, AGCGGCCG is lower in “PBM E-score” value: 0.377 for the first, 0.252 for the second.
